Bioassay records from PubChem BioAssay.
PLK1 PBD block: qHTS for Inhibitors of PLK1-PDB (polo-like kinase 1 - polo-box domain): Primary Screen. Potency, µM, without a hit: max response, negative = inhibition, most hits filed as inhibitors. Serine/threonine-protein kinase PLK1 (Homo sapiens), P53350. Plk1 PBD binding of FITC phosphopeptide, fluorescence polarization. 360,000 tested, 2.8% active. AID 720504, 2013; also: series mostly up to about 57 µM; nearly all actives have a fitted effect of over 65% in size
Target sequence (P53350 whole entry, looked up, the tested form may be a part): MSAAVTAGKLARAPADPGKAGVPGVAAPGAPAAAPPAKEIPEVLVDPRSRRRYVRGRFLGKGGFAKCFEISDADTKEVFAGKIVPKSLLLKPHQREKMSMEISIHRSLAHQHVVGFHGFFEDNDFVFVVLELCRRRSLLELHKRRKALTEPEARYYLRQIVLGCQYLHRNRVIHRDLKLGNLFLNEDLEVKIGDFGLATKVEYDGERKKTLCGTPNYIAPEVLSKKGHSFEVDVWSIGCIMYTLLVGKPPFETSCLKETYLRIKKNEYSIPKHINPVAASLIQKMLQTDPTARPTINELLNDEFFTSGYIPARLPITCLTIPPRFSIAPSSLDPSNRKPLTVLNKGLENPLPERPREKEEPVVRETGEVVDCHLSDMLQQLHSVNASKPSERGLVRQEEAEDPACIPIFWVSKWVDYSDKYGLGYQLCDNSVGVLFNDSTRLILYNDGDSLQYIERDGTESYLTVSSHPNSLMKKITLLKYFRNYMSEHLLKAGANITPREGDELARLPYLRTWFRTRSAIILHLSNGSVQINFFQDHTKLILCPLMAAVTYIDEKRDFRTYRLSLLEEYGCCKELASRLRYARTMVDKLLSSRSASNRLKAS
VDR inh: Inhibitors of the vitamin D receptor (VDR): qHTS; Vitamin D3 receptor (Homo sapiens), P11473; VDR-SRC2-3 peptide fluorescence polarization, 2 h; Potency, µM, without a hit: max response, negative = inhibition, usual class: inhibitors; 400,000 tested, 0.93% active; AID 504847, 2011
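The screen uses fluorescence polarization to detect compounds that interfere with recruitment of the SRC2-3 coactivator peptide to VDR; plates are read after 2 h at room temperature.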
KAT2A inh: qHTS Assay for Inhibitors of GCN5L2. Histone acetyltransferase KAT2A (Homo sapiens), Q92830. GCN5L2 HAT assay, ThioGlo1 CoA-SH fluorescence. Potency, µM (series often up to 58.9 µM), for the others: top-dose activity change, negative = inhibition, most hits filed as inhibitors. 390,000 tested, 0.21% active
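Compounds, pin-transferred from DMSO stocks, meet 20nM GCN5L2 for 15 min before the reaction begins with H3(1-25) peptide (75uM) and acetyl-CoA (70uM). Thiol-reactive ThioGlo1 reports CoA release over 20 min at room temperature.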
ALOX12 inh: Primary qHTS assay for inhibitors of human arachidonate 12S-lipoxygenase (ALOX12): Round 2; purified 12hLO, xylenol orange hydroperoxide absorbance; Potency, µM (top dose mostly 108 µM), inactives show at the highest dose activity change, negative = inhibition, hits mostly inhibitors; 580,000 tested, 1.1% active; AID 1671190, 2021
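Purified human 12hLO (150 nM final) in 25 mM Hepes, 0.01% Triton X-100, pH 7.0 was preincubated 15 min at room temperature with compound. Then 40 uM arachidonic acid was added, 30 min. Hydroperoxide was read by Fe-XO absorbance ratio 573/405 nm.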
An asterisk follows results filed as active; ? = inconclusive; / = not tested or not shown; ! = not confirmed by another sample; [ ] = remark or other dose. Shown are actives, neighbours in structure and some others; about 3% of the full set was active somewhere. Calls follow the shape of the dose curve; as a rule, active = well fitted curve in the direction sought with a large enough effect; inconclusive = small, poorly fitted or top-dose-only effect, or another doubt; inactive = no such curve, though single readings can be large; an effect the other way counts as inactive or inconclusive. % is scaled to controls: 0 for no effect and ±100 for the full control effect; potency is read from the fitted curve at half-maximal effect.

SMILES	PLK1 PBD block	VDR inh	KAT2A inh	ALOX12 inh
Cc1ccc(S(=O)(=O)c2nc(-c3ccco3)oc2SC(C)C)cc1	-22%	9%	-17%	32µM*!
O=C(/C=C/c1cc[n+](CC(=O)c2ccc3cccc4c3c2CC4)cc1)c1ccc2cccc3c2c1CC3	19µM*	-2%	-22%	/
COc1cc(NS(=O)(=O)c2ccc(NC(=S)NC(=O)c3ccc(F)c(F)c3)cc2)nc(OC)n1	-28%	-12%	-2%	13µM*
CN1[C@@H](CCC(=O)NCc2cccs2)CNC(=O)[C@@H]2[C@H]1CCN2Cc1ccc(C(F)(F)F)cc1	/	/	/	39%
O=C(Nc1ccc(S(=O)(=O)Nc2nccs2)cc1)c1cc(-c2ccccc2)nc2ccccc12	?	-17%	-23%	4%
CC(c1nc2ccccc2[nH]1)n1c(-c2ccncc2)nc2ccccc21 (stereo not drawn)	-7%	/	/	7%
O=C(CC1Nc2ccccc2NC1=O)Nc1cccc(C(F)(F)F)c1 (stereo not drawn)	/	/	/	7%
S=C(NCCc1ccc(Cl)cc1)NC1CCCCC1	9%	-13%	2%	40µM*
Cc1ccccc1C1CCCN1C(=O)c1cc(-c2cccs2)on1 (stereo not drawn)	/	/	/	-26%
Cc1cc(NS(=O)(=O)c2ccc(NC(=S)NC(=O)c3ccc(Br)cc3)cc2)no1	-29%	-28%	1%	10µM*
COc1ccc(-c2cc(-c3cccnc3)cn3cncc23)cc1	/	/	/	-17%[176 µM]
CN1CC(=O)N(c2ccc([N+](=O)[O-])cc2)Cc2c1ncnc2N1CCC(N2CCOCC2)CC1	/	/	/	16%
COc1ccccc1NC(=O)c1cc(-c2ccco2)nc2ccccc12	/	/	/	16µM*
O=C(NCCC1=CCCCC1)c1ccc(Cn2ccn3nc4c(c3c2=O)CCCC4)cc1	/	/	/	18%
Cc1ccc2[nH]c(C(=O)NCc3cccs3)cc2c1	/	/	/	-1%
COCC(C)OC(=O)/C(C#N)=C\c1coc2ccc(C)cc2c1=O (stereo not drawn)	11µM*	?	-3%	-7%
COc1cc(=O)n2c(c1C(=O)Nc1ccc(Br)cc1F)CCCC2	/	/	/	20µM*
O=C(O)c1ccc(CSc2nnc(-c3ccncc3)n2-c2ccc(Br)cc2)cc1	-10%	3%	-8%	-17%
CC(C)=CCC/C(C)=C/C=C/C(C)=C/C=C/C(C)=C/C=C/C=C(C)/C=C/C=C(C)/C=C/C=C(\C)CCC=C(C)C	/	?	-15%	/
Cc1ccc(CNC(=O)c2cccc(CS(C)=O)c2)cc1 (stereo not drawn)	/	/	/	21%
Nc1cc(Cl)ccc1Sc1ccccc1	/	/	/	-13%
CCC(C(=O)NC(C)C)c1ccccc1 (stereo not drawn)	/	/	/	2%
COc1cc(/C=C(/C#N)C(=O)OC(C)C)cc(Cl)c1O	/	/	/	20µM*
C=CCN(c1ccc(C(=O)Nc2cccc(C)c2)cc1)S(C)(=O)=O	-17%	-4%	-1%	4%
O=C(N1CCN(Cc2ccccc2)CC1)C(F)(F)C(F)(F)C(F)(F)C(F)(F)F	/	/	/	28µM*
SMILES	PLK1 PBD block	VDR inh	KAT2A inh	ALOX12 inh
Cc1cc(C(=O)NNC(=S)NCc2ccco2)n(C)n1	21µM*	?	-5%	0%
COc1ccccc1Oc1nnnn1-c1ccc(C(N)=O)cc1	-11%	-1%	-6%	14%
COC(=O)c1c(NC(=O)Cc2ccccc2)sc2c1CC(C)(C)NC2(C)C	24µM*	-7%	2%	2%[57.4 µM]
CCn1c(N)c(C(=O)NCC2CCCO2)sc1=S (stereo not drawn)	4.7µM*	35µM*	-29%	?
COc1ccc(C(=O)N(c2ccc(OC)cc2)S(=O)(=O)c2cccs2)cc1	-9%	4%	-10%	-7%
Cc1ccccc1CS(=O)Cc1ccc(F)cc1 (stereo not drawn)	/	/	/	10%
O=Cc1ccccc1OCCOc1ccc([N+](=O)[O-])cc1	27µM*	?	-6%	-11%
O=C1NC(=O)/C(=C\c2ccccc2OCc2ccc([N+](=O)[O-])cc2)N1	24µM*	-21%	-9%	-5%
COc1ccc(-c2nnc(SC(C)C(=O)NC3CCCCC3)o2)cc1OC (stereo not drawn)	/	/	/	-4%
COc1ccc(C(=O)c2sc(Nc3ccccc3OC)nc2N)cc1	/	/	/	-33%
O=C(O)c1cc(O)c2c(c1)[C@H]([C@H]1c3cc(C(=O)O)cc(O)c3C(=O)c3c(O[C@@H]4O[C@H](CO)[C@@H](O)[C@H](O)[C@H]4O)cccc31)c1cccc(OC3O[C@H](CO)[C@@H](O)[C@H](O)[C@H]3O)c1C2=O (stereo partly drawn)	1.7µM*	?	0.71µM*	?
CN(Cc1ccco1)c1nc(-c2cccnc2)nc2ccccc12	/	32µM*	-23%	-11%
COc1ccc(/C=C/C(=O)Oc2ccccc2Cl)cc1	/	/	/	-2%
O=C(/C=C/c1ccc([N+](=O)[O-])cc1)c1ccccc1	/	/	/	1%
O=C(NNC(=S)NC(=O)c1ccccc1)c1ccc([N+](=O)[O-])cc1	27µM*	-10%	-24%	?
Nc1ccnn1C1CCCCC1	/	/	/	-2%
Cc1ccc(-c2csc3nc4cc(C(N)=O)ccc4c(=O)n23)cc1	-27%	-12%	-7%	18µM*
CC1=C(c2ccc(Cl)cc2)[N+](=O)C(C)(C)N1[O-]	12µM*	-7%	-2%	-10%
COc1ccccc1NS(=O)(=O)c1cc(NC(=O)COc2ccccc2F)ccc1N1CCOCC1	24µM*	?	-8%	?
Cc1cccc(-c2nc(CSc3nc(C)c(CCO)c(=O)[nH]3)c(C)o2)c1	/	/	/	28%
CN(C)Cc1cc(C[C@@H]2C[C@H](N(Cc3ccco3)Cc3ccco3)C2(C)C)no1	/	/	/	50%[176 µM]
O=C(NCc1ccco1)C1CCCN1C(=O)Nc1ccc(Cl)cc1 (stereo not drawn)	12µM*	?	-3%	0%
NC(=O)c1ccc(Cn2c(C(=O)c3ccc(Cl)cc3)c3ccccc3[n+]2[O-])cc1	1%	-7%	-8%	?
COCCNC(=O)C(C)OC(=O)c1nsc(Cl)c1Cl (stereo not drawn)	-5%	-9%	-2%	2%
CC12CCC(C(=O)N(CSC(=S)N/N=C\c3ccccc3)C1=O)C2(C)C (stereo not drawn)	3.4µM*	-17%	-18%	0%
SMILES	PLK1 PBD block	VDR inh	KAT2A inh	ALOX12 inh
COC(=O)C(NC=O)C(O)(C#Cc1ccccc1)C(F)(F)F (stereo not drawn)	/	/	/	-25%
CN1C(=O)/C(=C\c2ccccc2OCc2ccccc2)SC1=S	2%	39%	-15%	14%
CC(C)CCn1c(SCc2ccc(Cl)cc2)nc2c1c(=O)[nH]c(=O)n2C	27µM*	?	3%	?
COc1ccc(/C=N/NC(=O)/C(=C/c2ccccc2)CCO)cc1	27µM*	?	2%	-14%
CCOc1cc(/C=C(\C#N)C(=O)Nc2ccccc2C(=O)O)ccc1OC(=O)c1ccc(C)cc1	19µM*	?	-17%	?
c1ccc(-c2nn[nH]n2)c(Nc2cccc3c2CCCC3)c1	/	40µM*	18µM*	/
